{"source": "the antibiotic and cytotoxicity screens of Wong et al. (2023)", "note": "The whole screen tested about 39,000 compounds, of which about 3,300 (8.5%) were called active. For the sample, actives were picked, then their nearest neighbours and some compounds at random.", "data": [{"system": "HepG2", "assay": "cytotoxicity call (relative viability < 0.9)", "details": "10 µM", "values": [{"smiles": "O=C(CCCCCNC(=O)OCc1ccc(CO[C@H]2C[C@@H](c3ccc(C(F)(F)F)cc3)C=C(C(=O)N3CCN(Cc4ccc5c(c4)OCO5)CC3)O2)cc1)NO", "cytotoxicity call": "inactive"}, {"smiles": "Cc1ccc(S(=O)(=O)Nc2ccc3c(c2)C(=O)N([C@@H](C)CO)C[C@@H](C)[C@H](CN(C)S(=O)(=O)c2cn(C)cn2)O3)cc1", "cytotoxicity call": "inactive"}, {"smiles": "C[C@@H]1CN([C@H](C)CO)C(=O)c2cc(NC(=O)Cc3ccccc3)ccc2O[C@@H](C)CCCCO[C@@H]1CN(C)C(=O)CCC(F)(F)F", "cytotoxicity call": "inactive"}, {"smiles": "COc1ccc(CN(C)C[C@H]2OCCCC[C@@H](C)Oc3ccc(NS(=O)(=O)c4ccc(OC)cc4)cc3C(=O)N([C@@H](C)CO)C[C@@H]2C)cc1", "cytotoxicity call": "inactive"}, {"smiles": "CCn1cc(-c2ccc3ccccc3n2)c(=S)c2ccccc21", "cytotoxicity call": "active"}, {"smiles": "CNCCC(Oc1ccc(C(F)(F)F)cc1)c1ccccc1.Cl", "note": "(configuration not stated)", "cytotoxicity call": "active"}, {"smiles": "Cc1cc(C(=O)Nc2cccc3c2O[C@H](CN(C)Cc2ccccc2)[C@@H](C)CN([C@@H](C)CO)C3=O)n(C)n1", "cytotoxicity call": "inactive"}, {"smiles": "C[C@@H]1CN([C@H](C)CO)C(=O)Cc2cc(NC(=O)Nc3cccc4ccccc34)ccc2O[C@@H]1CN(C)CC1CCCCC1", "cytotoxicity call": "active"}, {"smiles": "O=C(C[C@H]1CC[C@H](NC(=O)c2cccnc2)[C@@H](CO)O1)NCCN1CCCCC1", "cytotoxicity call": "inactive"}, {"smiles": "COc1ccc(NC(=O)Nc2cccc3c2O[C@H](CN(C)Cc2ccc(Cl)c(Cl)c2)[C@H](C)CN([C@@H](C)CO)C3=O)cc1", "cytotoxicity call": "inactive"}, {"smiles": "CCCNC(=O)Nc1ccc2c(c1)OC[C@H](C)N(Cc1ccc(-c3ccccn3)cc1)C[C@H](C)[C@H](OC)CN(C)C2=O", "cytotoxicity call": "inactive"}, {"smiles": "Oc1cccc(O)c1", "cytotoxicity call": "inactive"}, {"smiles": "Cc1noc(C)c1NC(=O)Nc1ccc2c(c1)C(=O)N([C@@H](C)CO)C[C@H](C)[C@@H](CN(C)C(=O)C1CCCCC1)OCCCC[C@@H](C)O2", "cytotoxicity call": "inactive"}, {"smiles": "CCOC(=O)N(C)C[C@H]1OCc2cn(nn2)CCCC(=O)N([C@H](C)CO)C[C@@H]1C", "cytotoxicity call": "inactive"}, {"smiles": "CC(C)NC(=O)Nc1cccc2c1O[C@H](CN(C)S(=O)(=O)c1ccc(F)cc1)[C@@H](C)CN([C@H](C)CO)C2=O", "cytotoxicity call": "inactive"}, {"smiles": "C[C@@H]1CN([C@@H](C)CO)C(=O)CCCn2nncc2CO[C@H]1CN(C)Cc1ccc2c(c1)OCCN2C", "cytotoxicity call": "inactive"}, {"smiles": "C[C@@H]1CN([C@H](C)CO)C(=O)c2cc(NC(=O)Nc3ccc(F)cc3)ccc2O[C@@H](C)CCCCO[C@H]1CN(C)S(=O)(=O)c1ccc(Cl)cc1", "cytotoxicity call": "active"}, {"smiles": "C[C@H]1CN([C@@H](C)CO)C(=O)c2ccccc2-c2ccccc2CO[C@@H]1CN(C)C(=O)Nc1ccc(F)cc1", "cytotoxicity call": "inactive"}, {"smiles": "Cc1noc(C)c1NC(=O)Nc1ccc2c(c1)C(=O)N([C@H](C)CO)C[C@H](C)[C@H](CN(C)C(=O)C1CCCCC1)OCCCC[C@@H](C)O2", "cytotoxicity call": "inactive"}, {"smiles": "COc1ccc(-c2cccc(-c3nc(C(=O)NCC(F)(F)F)cc4c3[C@@H](CCO)N([S@](=O)C(C)(C)C)C4)c2)cc1", "cytotoxicity call": "inactive"}, {"smiles": "O=[N+]([O-])c1ccc(/C=C/CN(C/C=C/c2ccc([N+](=O)[O-])cc2)CCNS(=O)(=O)c2cccc3cnccc23)cc1", "cytotoxicity call": "inactive"}, {"smiles": "C[C@@H]1CCCCO[C@H](CN(C)C(=O)Nc2ccc(C(F)(F)F)cc2)[C@@H](C)CN([C@H](C)CO)C(=O)c2cc(NC(=O)CCCCCC(=O)Nc3ccccc3N)ccc2O1", "cytotoxicity call": "inactive"}, {"smiles": "CCS(=O)(=O)N1C[C@]2(C1)CN([C@@H](CO)c1[nH]c3cc(ccc3c12)OC)C(=O)Nc1c(noc1C)C", "cytotoxicity call": "inactive"}, {"smiles": "C[C@H](CO)N1C[C@H](C)[C@@H](CN(C)Cc2ccc(-c3ccccc3)cc2)Oc2c(NC(=O)CCCCCC(=O)Nc3ccccc3N)cccc2C1=O", "cytotoxicity call": "active"}, {"smiles": "CO[C@@H]1CN(C)C(=O)c2ccc(NS(=O)(=O)c3ccccc3C)cc2OC[C@H](C)N(S(C)(=O)=O)C[C@H]1C", "cytotoxicity call": "inactive"}, {"smiles": "C[C@H]1CN([C@@H](C)CO)S(=O)(=O)c2ccc(Br)cc2O[C@@H]1CN(C)C(=O)Cc1ccccc1", "cytotoxicity call": "inactive"}, {"smiles": "Cc1noc(C)c1S(=O)(=O)Nc1ccc2c(c1)C(=O)N([C@H](C)CO)C[C@H](C)[C@H](CN(C)C(=O)Nc1ccc(C(F)(F)F)cc1)OCCCC[C@H](C)O2", "cytotoxicity call": "inactive"}, {"smiles": "NCc1ccc(-c2ccc(Br)cc2)cc1", "cytotoxicity call": "inactive"}, {"smiles": "C[C@@H]1CN([C@@H](C)CO)S(=O)(=O)c2ccc(-c3cccnc3)cc2O[C@@H]1CN(C)CC1CCOCC1", "cytotoxicity call": "inactive"}, {"smiles": "O=C1O[C@@H](c2ccccc2)[C@@H](c2ccccc2)N2[C@@H](c3ccccc3OCCO)[C@]3(C(=O)Nc4ccc(C#CC5=CCCCC5)cc43)[C@@H](C(=O)O)[C@H]12", "cytotoxicity call": "inactive"}, {"smiles": "C[C@@H]1CCCCO[C@H](CN(C)C(=O)c2ccccc2)[C@@H](C)CN([C@@H](C)CO)C(=O)c2cc(NC(=O)Cc3ccccc3)ccc2O1", "cytotoxicity call": "inactive"}, {"smiles": "COc1ccc(CN(C)C[C@@H]2Oc3ccc(NC(=O)Nc4cccc5ccccc45)cc3C(=O)N([C@H](C)CO)C[C@H]2C)cc1", "cytotoxicity call": "inactive"}, {"smiles": "C[C@H]1CN([C@@H](C)CO)C(=O)Cc2cc(NS(=O)(=O)c3ccccc3)ccc2O[C@H]1CN(C)CC1CC1", "cytotoxicity call": "inactive"}, {"smiles": "CN(C)CC(=O)N[C@H]1CC[C@H](CCNS(=O)(=O)c2ccccc2)O[C@@H]1CO", "cytotoxicity call": "inactive"}, {"smiles": "C[C@H](CO)N1C[C@H](C)[C@@H](CN(C)Cc2ccc(Cl)c(Cl)c2)Oc2ccc(NS(=O)(=O)c3ccccc3)cc2CC1=O", "cytotoxicity call": "inactive"}, {"smiles": "CC(C)NC(=O)Nc1ccc2c(c1)C(=O)N([C@@H](C)CO)C[C@@H](C)[C@@H](CN(C)C(=O)Nc1ccc(C(F)(F)F)cc1)OCCCC[C@H](C)O2", "cytotoxicity call": "inactive"}, {"smiles": "C[C@H](CO)N1C[C@H](C)[C@H](CN(C)C(=O)[C@H](C)c2ccccc2)OCc2ccccc2-c2c(n(C)c3ccccc23)C1=O", "cytotoxicity call": "active"}, {"smiles": "CCCCCCCCCCCC(=O)OCN1C(=O)CCc2ccc(OCCCCN3CCN(c4cccc(Cl)c4Cl)CC3)cc21", "cytotoxicity call": "inactive"}, {"smiles": "O=C(C[C@H]1CC[C@H]2[C@@H](COC[C@@H](O)CN2S(=O)(=O)c2ccccc2)O1)NCc1ccc2c(c1)OCO2", "cytotoxicity call": "inactive"}, {"smiles": "Cc1ccc(S(=O)(=O)N(C)C[C@@H]2Oc3ccc(NS(C)(=O)=O)cc3C(=O)N([C@@H](C)CO)C[C@H]2C)cc1", "cytotoxicity call": "inactive"}, {"smiles": "C=CCC[C@@H](Cc1ccc(F)cc1)C(=O)OC[C@@H](Cc1c[nH]c2ccccc12)NC(=O)[C@@H](CC=C)CC(=O)N[C@H](CO)Cc1ccccc1", "cytotoxicity call": "inactive"}, {"smiles": "O=C1CN(S(=O)(=O)Cc2ccccc2)C[C@@H]2[C@@H](c3ccc(C#Cc4cccc(F)c4)cc3)[C@H](CO)N12", "cytotoxicity call": "inactive"}, {"smiles": "C[C@@H]1CN([C@@H](C)CO)C(=O)Cc2cc(NC(=O)Nc3ccc(C(F)(F)F)cc3)ccc2O[C@@H]1CN(C)Cc1ccccc1", "cytotoxicity call": "active"}, {"smiles": "COc1ccc(CN(C)C[C@H]2OCCCC[C@@H](C)Oc3ccc(NS(=O)(=O)c4ccc(OC)cc4)cc3C(=O)N([C@@H](C)CO)C[C@H]2C)cc1", "cytotoxicity call": "inactive"}, {"smiles": "C[C@@H]1CN([C@H](C)CO)C(=O)c2cc(NS(=O)(=O)c3cn(C)cn3)ccc2O[C@H]1CN(C)CC1CCCCC1", "cytotoxicity call": "inactive"}, {"smiles": "C[C@@H]1CCCCO[C@H](CN(C)Cc2ccccc2)[C@@H](C)CN([C@@H](C)CO)C(=O)c2cc(NC(=O)Nc3ccc4c(c3)OCO4)ccc2O1", "cytotoxicity call": "inactive"}, {"smiles": "C[C@H](CO)N1C[C@H](C)[C@H](CN(C)S(=O)(=O)c2ccc(C#N)cc2)Oc2ncc(C#Cc3ccc(F)cc3)cc2C1=O", "cytotoxicity call": "inactive"}, {"smiles": "Cc1cc2nc3c(=O)[nH]c(=O)nc-3n(C[C@@H](O)[C@@H](O)[C@@H](O)CO)c2cc1C", "cytotoxicity call": "inactive"}, {"smiles": "C[C@@H]1CN([C@@H](C)CO)C(=O)c2c(c3ccccc3n2C)-c2ccccc2CO[C@H]1CN(C)C(=O)CCC(F)(F)F", "cytotoxicity call": "inactive"}, {"smiles": "C[C@@H]1CN([C@H](C)CO)C(=O)Cc2cc(NC(=O)Nc3ccc4c(c3)OCO4)ccc2O[C@H]1CN(C)Cc1ccc(C(F)(F)F)cc1", "cytotoxicity call": "active"}, {"smiles": "C[C@H]1[C@@H](O)[C@@H](C)\\C=C/C=C\\C=C/C=C\\C=C/C=C\\C=C/[C@@H](O[C@H]2O[C@H](C)[C@@H](O)[C@H](N)[C@@H]2O)C[C@H]2O[C@](O)(C[C@@H](O)C[C@@H](O)[C@@H](O)CC[C@@H](O)C[C@@H](O)CC(=O)O[C@H]1C)C[C@@H](O)[C@@H]2C(=O)O", "cytotoxicity call": "inactive"}, {"smiles": "COc1cccc(S(=O)(=O)Nc2ccc3c(c2)[C@H]2C[C@H](CC(=O)NC4CCCCC4)O[C@H](CO)[C@H]2O3)c1", "cytotoxicity call": "inactive"}, {"smiles": "C[C@@H]1CN([C@H](C)CO)C(=O)c2cc(NC(=O)NC3CCCCC3)ccc2O[C@H]1CN(C)Cc1ccc(Cl)c(Cl)c1", "cytotoxicity call": "inactive"}, {"smiles": "Cc1ccc(S(=O)(=O)Nc2ccc3c(c2)C(=O)N([C@H](C)CO)C[C@H](C)[C@@H](CN(C)C(=O)Nc2ccc(C(F)(F)F)cc2)OCCCC[C@H](C)O3)cc1", "cytotoxicity call": "inactive"}, {"smiles": "C[C@H](CO)N1C[C@H](C)[C@H](CN(C)Cc2ccc(Oc3ccccc3)cc2)Oc2ccc(NC(=O)Nc3ccccc3)cc2CC1=O", "cytotoxicity call": "inactive"}, {"smiles": "CC(C)CC#Cc1ccc2c(c1)O[C@H](CN(C)C(=O)NC1CCCC1)[C@H](C)CN([C@H](C)CO)S2(=O)=O", "cytotoxicity call": "inactive"}, {"smiles": "COC(=O)C1=C(C)NC(C)=C(C(=O)OCCN2CCN(C(c3ccccc3)c3ccccc3)CC2)C1c1cccc([N+](=O)[O-])c1", "note": "(configuration not stated)", "cytotoxicity call": "active"}, {"smiles": "COc1ccc(/C=C/CN2CCC(C(=O)N[C@@H](c3ccc(F)cc3)c3ccc4ccccc4n3)CC2)cc1", "cytotoxicity call": "active"}, {"smiles": "Cc1noc(C)c1NC(=O)N(C)C[C@@H]1Oc2ccc(NC(=O)Nc3ccc(C(F)(F)F)cc3)cc2CC(=O)N([C@@H](C)CO)C[C@@H]1C", "cytotoxicity call": "inactive"}, {"smiles": "CO[C@H]1CN(C)C(=O)c2cc(NS(=O)(=O)c3ccccc3)ccc2OC[C@@H](C)N(C(=O)NC(C)C)C[C@H]1C", "cytotoxicity call": "inactive"}, {"smiles": "COc1ccc(NC(=O)Nc2ccc3c(c2)CC(=O)N([C@H](C)CO)C[C@H](C)[C@H](CN(C)Cc2ccc(Oc4ccccc4)cc2)O3)cc1", "cytotoxicity call": "active"}, {"smiles": "C[C@@H]1CN([C@H](C)CO)C(=O)c2cc(C3=CCCCC3)cnc2O[C@H]1CN(C)C(=O)CN1CCOCC1", "cytotoxicity call": "active"}]}]}
